# Source: PubChem BioAssay AID1259415 (National Center for Advancing Translational Sciences (NCATS), 2018)
# About 18,000 (4.4%) of roughly 410,000 compounds were called active. Roughly 7% stayed inconclusive and do not appear here. Shown is part of a subset that was picked to be rich in actives. Unmarked numbers belong to inactive results. No stated cut-off is given here; in the data, active means activity change below about -60%; inconclusive means no clear call, values can overlap the other calls; inactive means above about -39%.
# Experiment: qHTS Assay for inhibitors of the human cytomegalovirus (HCMV)
# Settings: HFF cells, HCMV-luciferase reporter, 72 h; at 57.5 µM; hits give low values
# Procedure, shortened: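 Screen run at 2 compound doses on HFFs infected with reporter HCMV, MOI 1 PFU/cell. Luciferase activity from cell lysates at 72 h post infection gave inhibition relative to buffer-only and Salinomycin wells.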
# On the % scale 0 is the no-effect control and ±100 the full control effect.
row,Compound,"activity change, negative = inhibition"
1,CCOc1cc(C2c3c(-c4ccc(Br)cc4)n[nH]c3C(=O)N2c2ccc(Cl)cc2)ccc1O (stereo not given),-106% (active)
2,CC1(C(=O)NCc2cccc3ccccc23)CCN1Cc1ccc(-c2ccccc2)o1 (stereo not given),-20.5%
3,Cc1cccc(C(=O)NCCc2nc3ccccc3n2Cc2ccccc2Cl)c1,3.18%
4,CCCCCCNCCn1cnc2c(N)ncnc21,-40%
5,CCc1ccccc1N(C)C(=O)C1CCCN(c2ncnc3onc(-c4ccc(F)cc4)c23)C1 (stereo not given),6.75%
6,CCN(CC(=O)Nc1cccc(S(N)(=O)=O)c1)Cc1nc2ccccc2c(=O)[nH]1,-27.6%
7,N#Cc1ccccc1Sc1ccccc1C(=O)OCC(=O)NC1CCCCC1,-31.3%
8,CC(C)NC(=O)COCc1cc(-c2ccc3c(c2)OCO3)on1,-102% (active)
9,COc1ccc(CNCCc2c[nH]c3ccccc23)cc1OC,4.34%
10,COc1ccc(SCc2cc(=O)c3ccc(C)c(C)c3[nH]2)cc1,-8.87%
11,O=C(OCc1nnc(-c2ccccc2)o1)c1cc(=O)[nH]c2ccccc12,-98.7% (active)
12,N#Cc1ccc(C(c2nnnn2CCc2ccccc2)N2CCCCCC2)cc1 (stereo not given),-31.2%
13,COC(=O)CN1C(=S)N(c2ccccc2)C(=O)C1CC(=O)Nc1ccc(Cl)cc1 (stereo not given),-4.58%
14,CCc1cc2c(NC3CCCC3)ncnc2s1,-76.1% (active)
15,COCCN(Cc1ccco1)C(=O)Cn1ncc2c([nH]c3ccccc32)c1=O,1.17%
16,CC(C)CCn1c(=O)c2c(nc3n2CCCN3Cc2ccccc2)n(C)c1=O,-22.4%
17,COc1ccc(CCNc2cc(N3CCN(C(=O)c4ccccc4OC)CC3)ccc2[N+](=O)[O-])cc1OC,-94% (active)
18,CCN(C(=O)CSc1nc(N)cc(=O)[nH]1)C1CCS(=O)(=O)C1 (stereo not given),-1.32%
19,C/C(=N\NC(=O)Cc1ccccc1[N+](=O)[O-])c1cccnc1,44.6%
20,O=C(NCCCN1CCCC1=O)C(=O)NCC1OCCN1S(=O)(=O)c1ccc(Br)cc1 (stereo not given),-19.1%
21,Cc1ccc(S(=O)(=O)c2nc(-c3cccs3)oc2N2CCCCC2)cc1,-15.8%
22,Cc1ccc(-c2nc(SCc3ccc(Br)cc3)n3[nH]c(=O)cc3n2)cc1,81.8%
23,CCOc1cccc(NC(=O)CSc2ncc(-c3ccc(Cl)cc3)[nH]2)c1,-2.16%
24,O=C(O)c1cccc(N=NN2CCCCCC2)c1,134%
25,Cc1ccc2cccc([N+](=O)[O-])c2n1,19.3%
26,COc1ccc(-c2cc(-c3nc(-c4cc(OC)c(OC)c(OC)c4)no3)[nH]n2)c(OC)c1,-68.8% (active)
27,COc1ccccc1CNC(=O)C(Cc1ccccc1)NS(=O)(=O)c1ccc2c(c1)oc(=O)n2C (stereo not given),5.72%
28,CCc1ccc(Nc2nn3c(=O)c4cc5c(cc4nc3s2)OCO5)cc1,9.55%

row,Compound,"activity change, negative = inhibition"
1,Cc1ccccc1CN1CCC(CNC(=O)c2cc3ccc4cccnc4c3[nH]2)CC1,-34.7%
2,CCCn1c(NCc2ccc(N(CC)CC)cc2)nc2ccccc21,-5.55%
3,CC(C)(c1ccccc1)c1ccc(OCCN)cc1,-107% (active)
4,CCn1c2ccccc2c2cc(NC(=O)COc3ccc(C)cc3C)ccc21,-8.23%
5,Cc1ccc(-c2cnc(NCc3ccc(C(C)C)cc3)n2C)cc1,-37.1%
6,O=C1/C(=C/c2ccc(F)cc2)SC(=S)N1CCCC(=O)N1CCCCC1CCO (stereo not given),-100% (active)
7,COc1ccc(CCNC(=O)CCCCn2c(=O)c3ccccc3n(Cc3ccccc3)c2=O)cc1OC,-9.1%
8,COc1cccc(C(=O)NC(=O)Nc2ccc(-c3cc(C(F)(F)F)nn3-c3ccccc3)cc2)c1,-6.79%
9,Cc1cc(C)cc(NC(=O)CSc2nc(=O)n(CCN3CCOCC3)c3c2CCC3)c1,14.5%
10,Cc1ccc(NC(=O)Cc2ccc(NC(=O)N3CCCCc4ccccc43)cc2)cc1,2.61%
11,COc1ccc(CCNC(=O)C(=O)NCc2ccccc2C)cc1OC,-36%
12,COc1ccc(S(=O)(=O)N2CC3ON=C(c4c(F)cccc4Cl)C3C2)cc1OC (stereo not given),-7.48%
13,Cc1ccc(O)c(NC(=S)NC(=O)COc2ccc(Br)cc2)c1,-97.8% (active)
14,Cc1cccc(N2CCN(c3ccc(C(=O)O)cc3NC(=O)c3ccccc3F)CC2C)c1 (stereo not given),-4.85%
15,CCCCN(CCCNC(=O)c1cc(Nc2ccccc2OC)nc2ccccc12)c1ccccc1,-9.32%
16,CCOC(=O)CCC(=O)OCC(=O)NC(C)C1CC2CCC1C2 (stereo not given),-99.5% (active)
17,CCCc1cc(=O)n2[nH]c(NCc3ccc(CC)cc3)nc2n1,-6.39%
18,COc1ccc(Br)cc1C1CC(=O)Nc2c1c(C)nn2-c1nc(C)cc(C)n1 (stereo not given),-4.09%
19,CCOc1ccccc1NC(=O)Cn1nnc(C(=O)Nc2ccc(C)c(C)c2)c1N,-18.4%
20,Cc1ccccc1N1CC(C(=O)Nc2ccc3c(c2)OCO3)CC1=O (stereo not given),31.2%
21,Cc1ccccc1NC(=O)c1c(NC(=O)c2ccccc2F)sc2c1CCC(C)C2 (stereo not given),-1.03%
22,CC(C)(C)OC(=O)N[C@H](C(=O)OC(C)(C)C)c1ccc(Br)cc1,-16.8%
23,O=C(Nc1ccc(C(=O)OCc2cc(=O)n3nc(C4CC4)sc3n2)cc1)c1ccc(F)cc1,7.95%
24,Cn1nccc1NS(=O)(=O)c1ccc(F)cc1,19.9%
25,CCOC(=O)c1c(NC(=O)CCl)sc(C(=O)N(CC)CC)c1C,-99% (active)
26,CC(C)c1nccn1S(=O)(=O)c1cc([N+](=O)[O-])ccc1Cl,-7.9%
27,COc1ccc(C2=CC(c3ccccc3Cl)n3nc(-c4ccc(Cl)cc4)nc3N2)cc1 (stereo not given),-32.6%
